In the library only some 4% were active in any assay of this set; here they are far more common.
NALP3 yeast inh – NALP3 inflammasome inhibitors in reconstituted yeast, primary screen, luminescence, uHTS; Yeast reconstituted NLRP3/ASC/caspase-1, beta-gal luminescence, 24 h; inhibition, % at 10 µM; 330,000 tested, 0.39% active;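 active = inhibition of 50% or more; inactive = inhibition below 50%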
TIM10 inh – growth inhibitors of isogenic TIM10 control yeast, primary screen, counter-screen for tim10-1 yeast inhibitor project, luminescence, uHTS | S. cerevisiae TIM10 strain growth, BacTiter-Glo luminescence, 24 h | inhibition, % at 10 µM | 330,000 tested, 1.4% active | AID 463195, 2010;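 active = inhibition of 40% or more at the single tested concentration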;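 also: wild-type TIM10 isogenic control strain grown at permissive 25 °C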
NALP1 yeast inh – NALP1 inflammasome inhibitors in reconstituted yeast, colorimetric, S. cerevisiae, triplicate retest. 280,000 tested, 0.61% active. inhibition, % at 10 µM. S. cerevisiae NALP1/ASC/caspase-1 growth, X-gal OD620, 72 h; in the data active = inhibition mostly above about 24%, no sharp cut-off; inactive = mostly below about 32%
tim23-1 inh – growth inhibitors of tim23-1 mutant yeast, primary screen, luminescence, uHTS; 330,000 tested, 1.3% active; inhibition, % at 20 µM; AID 463212, 2010; S. cerevisiae tim23-1 growth, BacTiter-Glo luminescence, 24 h;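 active = growth inhibition of the mutant yeast at or above 50%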;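 also: temperature-sensitive mutant grown at 25 °C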
tim10-1 inh – growth inhibitors of tim10-1 mutant yeast, primary screen, luminescence, uHTS; S. cerevisiae tim10-1 ts strain growth, BacTiter-Glo, 24 h; inhibition, % at 20 µM; 330,000 tested, 2.2% active; AID 463190, 2010;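 active = inhibition of at least 40%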;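 also: mutant grown at 25 °C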
tim10-1 conf – growth inhibitors of tim10-1 mutant yeast, confirmation, single concentration, luminescence, S. cerevisiae; shares compounds with tim10-1 inh; S. cerevisiae tim10-1 ts strain growth, BacTiter-Glo, 24 h; inhibition, % at 20 µM; 7,400 tested, 56% active;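 active = inhibition of yeast growth at or above a set limit in either of two repeat tests at 20 µM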;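 also: tim10-1 mutant grown at permissive 25 °C to find synthetic lethal compounds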
Numbers stand for hits.

Results for Cc1ccc(-c2nnc(CCC(=O)NCC3C4CC5CC(C4)CC3C5)o2)s1 (stereo not given) ?
NALP3 yeast inh: inactive; TIM10 inh: inactive; NALP1 yeast inh: inactive; tim23-1 inh: inactive; tim10-1 inh: inactive

How did Cc1cccc(N2CCN(S(=O)(=O)c3c(C(=O)N4CCCCC4)c(C)n(C)c3C)CC2)c1C do in these assays?
NALP3 yeast inh: inactive; TIM10 inh: inactive; NALP1 yeast inh: inactive; tim23-1 inh: inactive; tim10-1 inh: inactive

Results for CCN(CC)S(=O)(=O)c1ccc(N/N=C/c2ccc(O)cc2)nc1 ?
NALP3 yeast inh: inactive; TIM10 inh: inactive; NALP1 yeast inh: inactive; tim23-1 inh: inactive; tim10-1 inh: 41.6; tim10-1 conf: 34.2

What do the screens show for `COc1ccc(/C=N/N(Cc2ccccc2)c2ccccc2)cc1O`?
NALP3 yeast inh: inactive; TIM10 inh: inactive; NALP1 yeast inh: inactive; tim23-1 inh: inactive; tim10-1 inh: 51; tim10-1 conf: inactive

What do the screens show for `CN(C(=S)Oc1ccc(C(=O)Nc2ccccc2)cc1)c1ccccc1`?
NALP3 yeast inh: inactive; TIM10 inh: inactive; NALP1 yeast inh: inactive; tim23-1 inh: inactive; tim10-1 inh: 51; tim10-1 conf: inactive

Results for CCOC(=O)c1ccc(NC(=S)NCCc2ccccc2F)cc1 ?
NALP3 yeast inh: inactive; TIM10 inh: inactive; NALP1 yeast inh: inactive; tim23-1 inh: inactive; tim10-1 inh: 40; tim10-1 conf: inactive

How did CCCCNC(=O)[C@H](CSCc1ccccc1)N1Cc2ccccc2C1=O do in these assays?
NALP3 yeast inh: inactive; TIM10 inh: inactive; NALP1 yeast inh: inactive; tim23-1 inh: inactive; tim10-1 inh: inactive

What do the screens show for `COc1ccc(C(=O)/C=C/c2ccccc2)c(O)c1`?
NALP3 yeast inh: inactive; TIM10 inh: inactive; NALP1 yeast inh: inactive; tim23-1 inh: inactive; tim10-1 inh: 49; tim10-1 conf: 47

How did O=C(NCCc1ccc(Cl)cc1)C1CCC(CNc2c(N3CCCCC3)c(=O)c2=O)CC1 (stereo not given) do in these assays?
NALP3 yeast inh: inactive; TIM10 inh: inactive; NALP1 yeast inh: inactive; tim23-1 inh: inactive; tim10-1 inh: inactive

What do the screens show for `Cc1ccc(-c2nc3s/c(=C\c4ccco4)c(=O)n3n2)cc1`?
NALP3 yeast inh: inactive; TIM10 inh: inactive; NALP1 yeast inh: inactive; tim23-1 inh: inactive; tim10-1 inh: inactive

What do the screens show for `CC(OC(=O)c1nc(Cl)ccc1Cl)C(=O)Nc1ccccc1F` (stereo not given)?
NALP3 yeast inh: inactive; TIM10 inh: inactive; tim23-1 inh: inactive; tim10-1 inh: inactive

What do the screens show for `O=C(NC1CCCc2ccccc21)C1CCN(S(=O)(=O)c2ccccc2)CC1` (stereo not given)?
NALP3 yeast inh: inactive; TIM10 inh: inactive; NALP1 yeast inh: inactive; tim23-1 inh: inactive; tim10-1 inh: 40.1; tim10-1 conf: inactive

How did CC(=O)C1=NN(c2ccccc2)C(c2ccc3c(c2)OCO3)N1c1ccc(N2CCOCC2)cc1 (stereo not given) do in these assays?
NALP3 yeast inh: inactive; TIM10 inh: inactive; NALP1 yeast inh: inactive; tim23-1 inh: inactive; tim10-1 inh: inactive

Results for Cc1c(C(=O)Nc2ccccc2-c2ccccc2)cccc1[N+](=O)[O-] ?
NALP3 yeast inh: inactive; TIM10 inh: inactive; NALP1 yeast inh: inactive; tim23-1 inh: inactive; tim10-1 inh: 42; tim10-1 conf: inactive

What do the screens show for `O=C(CSc1nc2ccccc2[nH]1)N1c2ccccc2Sc2ccccc21`?
NALP3 yeast inh: inactive; TIM10 inh: inactive; NALP1 yeast inh: inactive; tim23-1 inh: inactive; tim10-1 inh: 46; tim10-1 conf: inactive

How did Brc1ccc(C2Nc3cccc4cccc(c34)N2)o1 do in these assays?
NALP3 yeast inh: inactive; TIM10 inh: inactive; NALP1 yeast inh: inactive; tim23-1 inh: inactive; tim10-1 inh: 42; tim10-1 conf: 29

How did O=C1C2C(c3ccccc3)CC=CC2[C@H](c2ccc3ccccc3c2)N1Cc1ccccc1 (stereo not given in full) do in these assays?
NALP3 yeast inh: inactive; TIM10 inh: inactive; NALP1 yeast inh: inactive; tim23-1 inh: inactive; tim10-1 inh: 46; tim10-1 conf: 38

Results for Cc1cccc(Nc2ccncc2S(N)(=O)=O)c1 ?
NALP3 yeast inh: inactive; TIM10 inh: inactive; tim23-1 inh: inactive; tim10-1 inh: inactive

How did Cc1cc(C)nc(SCC(=O)N/N=C/c2ccc3c(c2)OCO3)n1 do in these assays?
NALP3 yeast inh: inactive; TIM10 inh: inactive; NALP1 yeast inh: inactive; tim23-1 inh: inactive; tim10-1 inh: inactive

What do the screens show for `CCc1cccc(CC)c1NC(=O)c1ccccc1`?
NALP3 yeast inh: inactive; TIM10 inh: inactive; NALP1 yeast inh: inactive; tim23-1 inh: inactive; tim10-1 inh: inactive

Results for C=C(C)C1CC=C(C)/C(=N/NC(=O)CNc2ccc(OCC)cc2)C1 (stereo not given) ?
NALP3 yeast inh: inactive; TIM10 inh: inactive; NALP1 yeast inh: inactive; tim23-1 inh: inactive; tim10-1 inh: 42; tim10-1 conf: inactive

How did Cc1cc(C)cc(C(=O)O/N=C(\N)c2ccc(Br)cc2)c1 do in these assays?
NALP3 yeast inh: inactive; TIM10 inh: inactive; NALP1 yeast inh: inactive; tim23-1 inh: inactive; tim10-1 inh: 40; tim10-1 conf: 31

Results for S=C(Nc1ccc(Nc2ccccc2)cc1)NC1CCCCCC1 ?
NALP3 yeast inh: inactive; TIM10 inh: inactive; NALP1 yeast inh: inactive; tim23-1 inh: inactive; tim10-1 inh: 43; tim10-1 conf: 38

What do the screens show for `O=C(Nc1ccc(C(=O)N2CCN(c3ccc(F)cc3)CC2)cc1)C1=CSCCO1`?
NALP3 yeast inh: inactive; TIM10 inh: inactive; NALP1 yeast inh: inactive; tim23-1 inh: inactive; tim10-1 inh: 47; tim10-1 conf: 36

How did Cc1ccc(O)c(C(=O)c2cnn(C(=O)c3cccc(S(=O)(=O)N(C)C)c3)c2)c1 do in these assays?
NALP3 yeast inh: inactive; TIM10 inh: inactive; tim23-1 inh: inactive; tim10-1 inh: inactive

Results for Cc1nc2sccn2c(=O)c1S(=O)(=O)N1CCN(c2cccc(C(F)(F)F)c2)CC1 ?
NALP3 yeast inh: inactive; TIM10 inh: inactive; NALP1 yeast inh: inactive; tim23-1 inh: inactive; tim10-1 inh: 42; tim10-1 conf: inactive

Results for Cc1ccnc(Nc2nc(-c3ccc(F)cc3)cs2)c1 ?
NALP3 yeast inh: inactive; TIM10 inh: inactive; NALP1 yeast inh: inactive; tim23-1 inh: inactive; tim10-1 inh: 42; tim10-1 conf: inactive
